Data reported in PubChem BioAssay (Tox21).
Where “and” joins values, the source holds several entries; their conditions need not be identical. Identical values can stand only once. Results filed as inconclusive are left out. Calls of active or inactive are those of the source. Unless noted, calls follow the shape of the dose curve; as a rule, active = well fitted curve in the direction sought with a large enough effect in the repeat runs; inconclusive = weak or mixed curves; inactive = no such curve, though single readings can be large; an effect the other way counts as inactive or inconclusive.

What was measured:
[1] = qHTS assay to identify small molecule agonists of the constitutive androstane receptor (CAR) signaling pathway - cell viability counter screen (AID 1224836); also: nearly all actives have a fitted effect of over 45% in size
Outline: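 Cell viability multiplexed with the CAR agonist screen: CellTiter-Fluor fluorescence after 23 hr at 37 C. HepG2-CYP2B6-hCAR cells got compounds at 15 concentrations with PK11195 at 0.75 uM final.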

[2] = qHTS assay to identify small molecule antagonists of the constitutive androstane receptor (CAR) signaling pathway - cell viability counter screen (AID 1224837); also: nearly all actives have a fitted effect of over 45% in size
Outline: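 Cells are seeded, rested 4 hr at 37 C/5% CO2, dosed with compound (15-point series) and 50 nM CITCO, incubated a further 23 hr, and then CellTiter-Fluor reagent is added before fluorescence is read. The line is HepG2 with stable hCAR and CYP2B6-2.2kb.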

[3] = qHTS assay to identify small molecule antagonists of the estrogen related receptor signaling pathway with the pleiotropic PPARgamma coactivator (PGC) from Tox21 10K library - cell viability counter screen (AID 1224840; active = well fitted cell-killing curve with a large enough effect in the repeat runs, not every such curve was filed as active; also: nearly all actives have a fitted effect of over 40% in size; also: potency is read from the fitted curve at half-maximal effect)
Outline: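 Cell viability is measured by CellTiter-Fluor fluorescence in PGC/ERR cells that receive compounds after a 6-hour attachment period and are then incubated 17.5 hours at 37 C.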

[4] = qHTS assay to identify small molecule antagonists of the estrogen related receptor signaling pathway with the pleiotropic PPARgamma coactivator (PGC) from Tox21 10K library (AID 1224841; call rule not given here; also: actives are mostly falling curves and most rising ones were filed inactive; nearly all actives have a fitted effect of over 50% in size)
Outline: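 Cells stably carrying the PGC/ERR reporter, seeded at 2,000 per well, received pin-transferred compounds 6 h post-plating. Exposure lasted 18 h at 37 C. Signal: One-Glo luminescence.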

[5] = biological target: Thyrotropin receptor (Homo sapiens) (UniProt P16473); assay: qHTS assay to identify small molecule agonists of the thyroid stimulating hormone receptor (TSHR) signaling pathway (AID 1224843; calls by dose curve; also: nearly all actives have a fitted effect of over 45% in size; also: potency is read from the fitted curve at half-maximal effect)
Sequence of Thyrotropin receptor (Homo sapiens) (P16473 whole entry, looked up): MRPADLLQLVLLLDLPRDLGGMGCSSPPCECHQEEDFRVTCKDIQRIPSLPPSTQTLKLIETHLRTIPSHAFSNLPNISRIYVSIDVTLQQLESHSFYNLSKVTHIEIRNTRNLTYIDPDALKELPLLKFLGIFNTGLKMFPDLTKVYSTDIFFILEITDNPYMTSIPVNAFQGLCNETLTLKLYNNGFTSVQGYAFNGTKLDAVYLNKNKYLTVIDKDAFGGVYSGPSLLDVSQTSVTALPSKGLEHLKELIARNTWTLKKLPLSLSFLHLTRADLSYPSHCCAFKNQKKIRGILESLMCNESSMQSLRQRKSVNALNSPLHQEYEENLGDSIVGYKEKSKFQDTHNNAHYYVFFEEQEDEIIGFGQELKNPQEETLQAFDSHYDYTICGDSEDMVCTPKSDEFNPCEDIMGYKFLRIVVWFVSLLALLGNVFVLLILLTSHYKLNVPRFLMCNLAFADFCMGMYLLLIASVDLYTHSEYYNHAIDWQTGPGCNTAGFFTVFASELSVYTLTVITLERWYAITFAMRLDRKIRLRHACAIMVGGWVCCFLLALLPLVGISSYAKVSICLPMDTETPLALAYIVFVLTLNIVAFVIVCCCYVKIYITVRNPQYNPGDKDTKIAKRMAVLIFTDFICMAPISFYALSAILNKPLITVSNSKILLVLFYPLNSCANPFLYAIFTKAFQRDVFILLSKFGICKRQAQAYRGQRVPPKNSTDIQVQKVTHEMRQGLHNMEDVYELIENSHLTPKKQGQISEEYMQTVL
Outline: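 HEK293/TSHR, 800 cells/well; cpd 30 min RT; add cAMP-d2 + anti-cAMP-cryptate, 1 h RT; fluorescence read on plate reader. 15-pt titration, n=3.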

[6] = qHTS assay to identify small molecule agonists of the hypoxia (HIF-1) signaling pathway - cell viability counter screen (AID 1224844; calls by dose curve; also: nearly all actives have a fitted effect of over 50% in size; also: potency is read from the fitted curve at half-maximal effect)
Outline: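 Viability counter screen: HRE-bla ME-180 cells plated 5 hrs before compound addition, treated 17 hrs at 37C and 5% CO2, then CellTiter-Glo added after the FRET reporter read; luminescence after 30 min.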

[7] = qHTS assay to identify small molecule agonists of H2AX (AID 1224845; active = well fitted activation curve with a large enough effect in the signal ratio in the repeat runs, not every such curve was filed as active; the % refers to the signal ratio)
Outline: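 Wild-type CHO-K1 cells, plated overnight, exposed 3hr at 37C to 15 concentrations (0.76% DMSO final). Lysed, then HTRF anti-pH2AX (S139) cryptate and anti-H2AX-d2 antibodies, 24 hr room temperature; 665/620 nm emission read.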

[8] = qHTS assay to identify small molecule agonists of the hypoxia (HIF-1) signaling pathway (AID 1224846; active = well fitted activation curve with a large enough effect in the signal ratio in the repeat runs, not every such curve was filed as active; the % refers to the signal ratio)
Outline: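 Agonist mode reporter screen. ME-180 cells stably expressing bla under HRE control received test compounds in DMSO for 17 hrs (37C, 5% CO2), and beta-lactamase activity was then detected with the CCF4-AM FRET substrate.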

[9] = qHTS assay to identify small molecule agonists of H2AX - cell viability counter screen (AID 1224847; calls by dose curve; also: nearly all actives have a fitted effect of over 30% in size; also: potency is read from the fitted curve at half-maximal effect)
Outline: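 Counter-screen for viability: CellTiter-Glo ATP luminescence read after 3 h compound treatment (15-point titration, 0.76% DMSO final) of CHO-K1 cells at 37C, with 30 min room-temperature reagent incubation.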

[10] = qHTS assay to identify small molecule antagonists of the estrogen related receptor (ERR) signaling pathway from Tox21 library (AID 1224848); also: nearly all actives have a fitted effect of over 50% in size; also: potency is read from the fitted curve at half-maximal effect
Outline: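 Compounds dissolved in DMSO are pin-transferred onto ERR reporter cells (2,000 per well) that have settled for 6 h at 37 C. Plates then incubate 18 h at 37 C before ONE-Glo luciferase reagent and a luminescence read 30 min later.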

[11] = qHTS assay to identify small molecule agonists of the estrogen related receptor (ERR) signaling pathway from Tox21 library (AID 1224849; calls by dose curve; also: nearly all actives have a fitted effect of over 15% in size); conditions: ERR reporter cell line, ONE-Glo luciferase, 18 h
Outline: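 Quantitative HTS in agonist format: NTP ERR cell line, compounds transferred in DMSO after 6 h plating, 18 h incubation at 37 C, ONE-Glo luminescence endpoint.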

[12] = qHTS RealTime-Glo MT Cell Viability Assay in HepG2 cells - 24 hour (AID 1224867); also: nearly all actives have a fitted effect of over 50% in size; also: potency is read from the fitted curve at half-maximal effect
Outline: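 Luminescence read-out: viable HepG2 cells reduce a prosubstrate to a NanoLuc substrate, giving a signal proportional to live cell number. Reads taken at 0, 8, 16, 24, 32 and 40 h of compound exposure at 37 C.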

[13] = qHTS RealTime-Glo MT Cell Viability Assay in HEK293 cells - 32 hour (AID 1224868); also: nearly all actives have a fitted effect of over 50% in size; also: potency is read from the fitted curve at half-maximal effect
Outline: (§1)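 Nonlytic real-time viability readout: viable cells convert prosubstrate to NanoLuc substrate, giving luminescence proportional to live cell number. HEK293, 600 cells/well, compound added after 5 h, continuous culture at 37 C.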

[14] = A CellTox Green Cytotoxicity Assay to monitor cytotoxicity in HEK293 cells - 0 hour (AID 1224869); also: nearly all actives have a fitted effect of over 50% in size
Outline: (§2)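 Dead-cell fluorescence measured kinetically: asymmetric cyanine dye, HEK293, 600 cells/well, 5 h settle, 23 nL cpd/DMSO, 37 C, reads 0–40 h every 8 h.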

[15] = qHTS RealTime-Glo MT Cell Viability Assay in HepG2 cells - 40 hour (AID 1224870); also: nearly all actives have a fitted effect of over 50% in size; also: potency is read from the fitted curve at half-maximal effect
Outline: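 HepG2 cells (600/well) mixed with RealTime-Glo MT reagent, settled 5 h at 37 C/5% CO2 before compound addition. Nonlytic NanoLuc luminescence from viable-cell prosubstrate reduction read repeatedly during 40 h treatment at 37 C.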

[16] = A CellTox Green Cytotoxicity Assay to monitor cytotoxicity in HEK293 cells - 40 hour (AID 1224871); also: nearly all actives have a fitted effect of over 45% in size; also: potency is read from the fitted curve at half-maximal effect
Outline: as §2

[17] = biological target: Nuclear receptor subfamily 1 group I member 3 (Homo sapiens) (UniProt Q14994); assay: qHTS assay to identify small molecule antagonists of the constitutive androstane receptor (CAR) signaling pathway (AID 1224838);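 also: HepG2 cells stably expressing hCAR with CYP2B6 luciferase reporter stimulated by CITCO; nearly all actives have a fitted effect of over 40% in size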
Sequence of Nuclear receptor subfamily 1 group I member 3 (Homo sapiens) (Q14994 whole entry, looked up): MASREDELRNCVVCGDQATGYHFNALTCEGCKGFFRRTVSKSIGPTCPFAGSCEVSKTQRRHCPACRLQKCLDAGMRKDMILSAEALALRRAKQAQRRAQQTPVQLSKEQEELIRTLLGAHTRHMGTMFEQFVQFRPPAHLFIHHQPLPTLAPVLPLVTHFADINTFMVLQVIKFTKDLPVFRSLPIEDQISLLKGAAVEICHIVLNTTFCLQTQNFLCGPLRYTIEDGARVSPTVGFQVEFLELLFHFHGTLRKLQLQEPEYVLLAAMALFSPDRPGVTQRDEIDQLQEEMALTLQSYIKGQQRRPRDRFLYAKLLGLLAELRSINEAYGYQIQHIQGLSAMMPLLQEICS
Outline: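 Luminescence from a CYP2B6-2.2kb promoter reporter in hCAR-expressing HepG2 cells reflects CAR signaling. Cells received compounds at 15 concentrations and 50 nM CITCO (final), then incubated 24 h at 37 C/5% CO2.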

[18] = qHTS RealTime-Glo MT Cell Viability Assay in HEK293 cells - 16 hour (AID 1224872); also: nearly all actives have a fitted effect of over 50% in size; also: potency is read from the fitted curve at half-maximal effect
Outline: as §1

[19] = qHTS assay to identify small molecule agonists of the estrogen related receptor signaling pathway with the pleiotropic PPARgamma coactivator (PGC) from Tox21 10K library (AID 1224842); also: nearly all actives have a fitted effect of over 15% in size
Outline: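 PGC/ERR reporter cell line, 2,000 cells per well, incubated 6 h at 37 C before 23 nL compound in DMSO was added. After 18 h at 37 C, One-Glo luminescence read following 30 min at room temperature.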

[20] = biological target: Nuclear receptor subfamily 1 group I member 3 (Homo sapiens) (UniProt Q14994); assay: qHTS assay to identify small molecule agonists of the constitutive androstane receptor (CAR) signaling pathway (AID 1224839);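 also: HepG2 cells stably carrying human CAR and a CYP2B6 luciferase reporter; nearly all actives have a fitted effect of over 15% in size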
Outline: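 Luminescent ONE-Glo read-out after 24 hr, 37 C exposure of double-stable HepG2-CYP2B6-hCAR reporter cells to a 15-point compound series, in the presence of 0.75 uM PK11195 (final).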
% is scaled to controls: 0 for no effect and ±100 for the full control effect.

CC(C)(c1cc(Br)c(OCC(Br)CBr)c(Br)c1)c1cc(Br)c(OCC(Br)CBr)c(Br)c1 (stereo not given)
inactive: Potency [1] | Potency [2] | Potency [3] | Potency [4] | Potency [5] | Potency [6] | Potency [7] | Potency [8] | Potency [9] | Potency [10] | activity change, positive = activation ([11]; at 42.5 µM (top of the series)) 2.35% | Potency [12] | Potency [13] | Potency [14] | Potency [15] | Potency [16]

COC(=O)Nc1nc2ccc(C(=O)c3ccccc3)cc2[nH]1
active: Potency [13] 848 nM
inactive: Potency [1] | Potency [2] | Potency [17] | Potency [3] | Potency [5] | Potency [8] | Potency [9] | Potency [14] | Potency [15] | Potency [16]

CCCCNS(=O)(=O)c1ccc(C)cc1
inactive: Potency [1] | Potency [2] | Potency [17] | Potency [3] | Potency [6] | Potency [7] | Potency [8] | Potency [9] | Potency [12] | Potency [13] | Potency [14] | Potency [15] | Potency [16]

C=CCn1c(=O)n(CC=C)c(=O)n(CC=C)c1=O
inactive: Potency [1] | Potency [2] | Potency [3] | Potency [5] | Potency [6] | Potency [7] | Potency [8] | Potency [9] | Potency [12] | Potency [13] | Potency [14] | Potency [15] | Potency [16] | Potency [18]

CN(C)C(=O)COC(=O)Cc1ccc(OC(=O)c2ccc(N=C(N)N)cc2)cc1
inactive: Potency [1] | Potency [2] | Potency [3] | Potency [4] | Potency [19] | Potency [5] | Potency [6] | Potency [7] | Potency [8] | Potency [9] | Potency [10] | activity change, positive = activation ([11]; at 42.5 µM (top of the series)) -1.22% | Potency [12] | Potency [13] | Potency [15] | Potency [16] | Potency [18]

C#CC1(O)CC[C@H]2[C@@H]3CCC4=CCCC[C@@H]4[C@H]3CC[C@@]21C (stereo not given in full)
active: Potency [3] 33.5 µM | Potency [5] 19.3 µM | Potency [6] 21.9 µM and 15.1 µM | Potency [9] 89.8 µM | Potency [10] 61.1 µM and 26.6 µM | Potency [12] 21.3 µM | Potency [13] 17.4 µM and 19 µM | Potency [15] 49 µM and 23.9 µM | Potency [16] 34.7 µM and 21.3 µM | Potency [18] 19.5 µM and 21.3 µM
inactive: Potency [1] | Potency [2] | Potency [4] | Potency [7] | activity change, positive = activation ([11]; at 42.5 µM (top of the series)) -49.7% | activity change, positive = activation ([11]; at 92.4 µM (top of the series)) -45.9%

O=C(Oc1ccccc1)Oc1ccccc1
active: Potency [15] 34.5 µM
inactive: Potency [1] | Potency [2] | Potency [3] | Potency [19] | Potency [5] | Potency [6] | Potency [7] | Potency [8] | Potency [9] | Potency [10] | activity change, positive = activation ([11]; at 92.4 µM (top of the series)) -11.4% | Potency [13] | Potency [14] | Potency [16] | Potency [18]

CCC(=O)C(=O)CC
inactive: Potency [1] | Potency [2] | Potency [20] | Potency [3] | Potency [4] | Potency [19] | Potency [5] | Potency [6] | Potency [7] | Potency [8] | Potency [9] | Potency [10] | activity change, positive = activation ([11]; at 92.4 µM (top of the series)) -15.7% | Potency [12] | Potency [14] | Potency [15] | Potency [16]
